From PubChem BioAssay (NCATS)
Results filed as inconclusive are left out. Active and inactive are the calls of the source. Calls come from the whole dose curve; as a rule, active = well fitted cell-killing curve with a large enough effect; inconclusive = small, poorly fitted or top-dose-only effect, or effect the other way; inactive = flat fitted curve, though single readings scatter. Where a SMILES comes first, the peptide text is derived from it. [ ]: non-standard residue; d: D form. ξ: configuration not given here. ξLac(3-iPr) = CC(C)CC(O)C(=O)O; NMeV = CN[CH](C(=O)O)C(C)C; βAla = NCCC(=O)O

Tests used:
Test in all cases: Primary qHTS to identify gynecologic anti-cancer compounds using libraries of approved drugs and bioactive compounds (AID 1345084); note: nearly all actives have a fitted effect of over 55% in size
C33A = conditions: Gynecologic cancer cell panel viability, ATPlite luminescence, 48 h; series mostly up to 57.5 µM
In short: (§1)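 In this quantitative HTS, cell killing is estimated from loss of ATP-dependent luciferase light. Cells see five compound concentrations over a 48 h exposure.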

CAOV3 = conditions: Gynecologic cancer cell panel viability, ATPlite luminescence, 48 h; series mostly up to 57.5 µM
In short: as §1

CASKI = conditions: Gynecologic cancer cell panel viability, ATPlite luminescence, 48 h; series mostly up to 57.5 µM
In short: as §1

Es-2 = conditions: Gynecologic cancer cell panel viability, ATPlite luminescence, 48 h; series mostly up to 57.5 µM
In short: as §1

HeLa = conditions: Gynecologic cancer cell panel viability, ATPlite luminescence, 48 h; series mostly up to 57.5 µM
In short: as §1

Hek293T = conditions: Gynecologic cancer cell panel viability, ATPlite luminescence, 48 h, control line for the selectivity index; series mostly up to 57.5 µM
In short: as §1

JEG-3 = conditions: Gynecologic cancer cell panel viability, ATPlite luminescence, 48 h; series mostly up to 57.5 µM
In short: as §1

OV90 = conditions: Gynecologic cancer cell panel viability, ATPlite luminescence, 48 h; series mostly up to 57.5 µM
In short: as §1

PA-1 = conditions: Gynecologic cancer cell panel viability, ATPlite luminescence, 48 h; series mostly up to 57.5 µM
In short: as §1

SKOV3 = conditions: Gynecologic cancer cell panel viability, ATPlite luminescence, 48 h; series mostly up to 57.5 µM
In short: as §1

Tov-21-G = conditions: Gynecologic cancer cell panel viability, ATPlite luminescence, 48 h; series mostly up to 57.5 µM
In short: as §1

Tov112D = conditions: Gynecologic cancer cell panel viability, ATPlite luminescence, 48 h; series mostly up to 57.5 µM
In short: as §1
% is set by controls: 0 for no effect and ±100 for the full control effect.

COc1cc2c(cc1OC)CC(=O)N(CCCNC[C@H]1Cc3cc(OC)c(OC)cc31)CC2
inactive: Potency (C33A) | Potency (CAOV3) | Potency (CASKI) | Potency (Es-2) | Potency (HeLa) | Potency (Hek293T) | Potency (JEG-3) | Potency (OV90) | Potency (PA-1) | Potency (SKOV3) | Potency (Tov-21-G) | Potency (Tov112D)

C=C1CCC2C(C)(C(=O)O)CCCC2(C)C1CC/C(=C\CO)CO (stereo not given)
inactive: Potency (C33A) | Potency (CAOV3) | Potency (CASKI) | Potency (Es-2) | Potency (HeLa) | Potency (Hek293T) | Potency (JEG-3) | Potency (OV90) | Potency (PA-1) | Potency (SKOV3) | Potency (Tov-21-G) | Potency (Tov112D)

CC1OC2OC(=O)C3(C)CC4=C(CO)C5=C(CC(=O)C4(C)C(C1=O)C23)C(C)(C)OC(=O)C5 (stereo not given)
inactive: Potency (C33A) | Potency (CAOV3) | Potency (CASKI) | Potency (Es-2) | Potency (HeLa) | Potency (Hek293T) | Potency (JEG-3) | Potency (OV90) | Potency (PA-1) | Potency (SKOV3) | Potency (Tov-21-G) | Potency (Tov112D)

CC(C)CC1OC(=O)C2CCCN2C(=O)CCNC(=O)C(Cc2ccccc2)NC(=O)C(C(C)C)N(C)C(=O)C(C(C)C)N(C)C1=O (stereo not given) (cyclo([ξLac(3-iPr)][NMeV][NMeV]F[βAla]P); configuration not given here)
inactive: Potency (C33A) | Potency (CAOV3) | Potency (CASKI) | Potency (Es-2) | Potency (HeLa) | Potency (Hek293T) | Potency (JEG-3) | Potency (OV90) | Potency (PA-1) | Potency (SKOV3) | Potency (Tov-21-G) | Potency (Tov112D)

COc1ccc(CNC(=O)c2cc(-c3cncc(C)c3)ncc2-c2nccs2)nc1OC
inactive: Potency (C33A) | Potency (CAOV3) | Potency (CASKI) | Potency (Es-2) | Potency (HeLa) | Potency (Hek293T) | Potency (JEG-3) | Potency (OV90) | Potency (PA-1) | Potency (SKOV3) | Potency (Tov-21-G) | Potency (Tov112D)

COC1/C=C/C(C)(O)C(SCC(N)C(=O)O)CC(=O)OC(C)C(C)CC/C=C/1C (stereo not given)
inactive: Potency (C33A) | Potency (CAOV3) | Potency (CASKI) | Potency (Es-2) | Potency (HeLa) | Potency (Hek293T) | Potency (JEG-3) | Potency (OV90) | Potency (PA-1) | Potency (SKOV3) | Potency (Tov-21-G) | Potency (Tov112D)

COc1ccc(C(O)C(C)OC2OC(CO)C(O)C(O)C2O)cc1 (stereo not given)
inactive: Potency (C33A) | Potency (CAOV3) | Potency (CASKI) | Potency (Es-2) | Potency (HeLa) | Potency (Hek293T) | Potency (JEG-3) | Potency (OV90) | Potency (PA-1) | Potency (SKOV3) | Potency (Tov-21-G) | Potency (Tov112D)

Cc1cccc(S(=O)(=O)N2CCC[C@@H]2CCN2CCC(C)CC2)c1
inactive: Potency (C33A) | Potency (CAOV3) | Potency (CASKI) | Potency (Es-2) | Potency (HeLa) | Potency (Hek293T) | Potency (JEG-3) | Potency (OV90) | Potency (PA-1) | Potency (SKOV3) | Potency (Tov-21-G) | Potency (Tov112D)

C/C=C1\[C@H](OC2OC(COC3OC(CO)C(O)C(O)C3O)C(O)C(O)C2O)OC=C(C(=O)OC)[C@H]1CC(=O)OCCc1ccc(O)cc1 (stereo not given in full)
inactive: Potency (C33A) | Potency (CAOV3) | Potency (CASKI) | Potency (Es-2) | Potency (HeLa) | Potency (Hek293T) | Potency (JEG-3) | Potency (OV90) | Potency (PA-1) | Potency (SKOV3) | Potency (Tov-21-G) | Potency (Tov112D)

O=C(COc1cccc2c(=O)[nH]ccc12)c1ccccc1
inactive: Potency (C33A) | Potency (CAOV3) | Potency (CASKI) | Potency (Es-2) | Potency (HeLa) | Potency (Hek293T) | Potency (JEG-3) | Potency (OV90) | Potency (PA-1) | Potency (SKOV3) | Potency (Tov-21-G) | Potency (Tov112D)

CC(C)C1=CC2C(CC[C@]2(C)O)[C@](C)(O)CC1 (stereo not given in full)
inactive: Potency (C33A) | Potency (CAOV3) | Potency (CASKI) | Potency (Es-2) | Potency (HeLa) | Potency (Hek293T) | Potency (JEG-3) | Potency (OV90) | Potency (PA-1) | Potency (SKOV3) | Potency (Tov-21-G) | Potency (Tov112D)

CC1(C)CC2C=C(C(=O)O)C3COC(=O)C(O)(CO)C23C1 (stereo not given)
inactive: Potency (C33A) | Potency (CAOV3) | Potency (CASKI) | Potency (Es-2) | Potency (HeLa) | Potency (Hek293T) | Potency (JEG-3) | Potency (OV90) | Potency (PA-1) | Potency (SKOV3) | Potency (Tov-21-G) | Potency (Tov112D)

COCC1OC(OC(C)(C)C2CCC3(C)C=C(C4CCC5C4(C)CC(O)C4OC(C(C)(C)OC6OC(CO)C(O)C(O)C6NC(C)=O)CCC45C)CCC3O2)C(NC(C)=O)C(O)C1O (stereo not given)
inactive: activity change, negative = cytotoxicity (C33A) 10.6% [at 11.6 µM] | activity change, negative = cytotoxicity (CAOV3) -5.9% [at 11.6 µM] | activity change, negative = cytotoxicity (CASKI) 12.8% [at 11.6 µM] | activity change, negative = cytotoxicity (Es-2) 0.877% [at 11.6 µM] | activity change, negative = cytotoxicity (HeLa) 1.62% [at 11.6 µM] | activity change, negative = cytotoxicity (Hek293T) -4.4% [at 11.6 µM] | activity change, negative = cytotoxicity (JEG-3) 3.33% [at 11.6 µM] | activity change, negative = cytotoxicity (OV90) 3.61% [at 11.6 µM] | activity change, negative = cytotoxicity (PA-1) -1.55% [at 11.6 µM] | activity change, negative = cytotoxicity (SKOV3) 9.88% [at 11.6 µM] | activity change, negative = cytotoxicity (Tov-21-G) 1.68% [at 11.6 µM] | activity change, negative = cytotoxicity (Tov112D) -1.97% [at 11.6 µM]

COc1cc(C(=O)O)ccc1OC1OC(CO)C(O)C(O)C1O (stereo not given)
inactive: Potency (C33A) | Potency (CAOV3) | Potency (CASKI) | Potency (Es-2) | Potency (HeLa) | Potency (Hek293T) | Potency (JEG-3) | Potency (OV90) | Potency (PA-1) | Potency (SKOV3) | Potency (Tov-21-G) | Potency (Tov112D)

N#Cc1ccc2[nH]cc(CCCCN3CCN(c4ccc5oc(C(N)=O)cc5c4)CC3)c2c1
inactive: Potency (C33A) | Potency (CAOV3) | Potency (CASKI) | Potency (Es-2) | Potency (HeLa) | Potency (Hek293T) | Potency (JEG-3) | Potency (OV90) | Potency (PA-1) | Potency (SKOV3) | Potency (Tov-21-G) | Potency (Tov112D)
